Lassa entry inh = inhibitors of Lassa virus binding or cell entry; Potency, µM (titrated, usually from 37.9 µM), for inactives: at the highest dose activity change, negative = inhibition, most hits filed as inhibitors; Lassa virus pseudotype entry inhibition, cell reporter; 300,000 tested, 1.2% active; calls by dose curve; tested in HEK293 cells; note: potency is the fitted concentration of half-maximal effect; nearly all actives have a fitted effect of over 50% in size
Marburg entry inh = inhibitors of Marburg virus binding or cell entry; Marburg virus pseudotyped entry inhibition, cell reporter; Potency, µM (series often up to 37.8 µM), without a hit: at the highest dose activity change, negative = inhibition, hits mostly inhibitors; 300,000 tested, 1.8% active; AID 540276; calls by dose curve; tested in HEK293 cells; note: potency is the fitted concentration of half-maximal effect
FMDV antiviral = antivirals against foot and mouth disease virus; Potency, µM (titrated, usually from 57.9 µM), for inactives: at the top dose activity change, negative = inhibition, actives largely listed as inhibitors; FMDV antiviral cell-based qHTS; 410,000 tested, 1.2% active; calls by dose curve; tested in HEK293T cells; note: read-out not given here; potency is the fitted concentration of half-maximal effect; nearly all actives have a fitted effect of over 45% in size
Vaccinia Venus = inhibitors of vaccinia virus (Venus reporter); Vaccinia virus Venus reporter expression, fluorescence; Potency, µM (series often up to 36.5 µM), inactives show at the top dose activity change, negative = inhibition, most hits filed as inhibitors; 330,000 tested, 0.46% active; AID 720580; calls by dose curve; tested in A549 cells; note: potency is the fitted concentration of half-maximal effect; nearly all actives have a fitted effect of over 30% in size
HCMV antiviral = blocks human cytomegalovirus replication. activity change, negative = inhibition, % at 57.5 µM. 410,000 tested, 4.5% active. HFF cells, HCMV-luciferase reporter, 72 h; active compounds read low; in the data active = activity change below about -60%; inconclusive = no clear call, values can overlap the other calls; inactive = above about -39%
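Inhibition of viral replication was scored as loss of reporter luminescence in HFFs infected with HCMV-luciferase (MOI 1 PFU/cell) for 72 h; compounds tested at 2 doses, normalized to buffer and Salinomycin controls.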
VACV mCherry inh = vaccinia inhibition (mCherry reporter) | Vaccinia virus mCherry reporter infection, fluorescence | Potency, µM (series often up to 36.5 µM), for the others: at the top dose activity change, negative = inhibition, hits mostly inhibitors | 310,000 tested, 0.63% active | AID 720579; calls by dose curve; tested in A549 cells; note: potency is the fitted concentration of half-maximal effect; nearly all actives have a fitted effect of over 35% in size
An asterisk follows results filed as active; i = inactive; ? = inconclusive; . = no result shown; + = active, no number; ! = repeats disagree; [ ] = another dose, or the depositor's remark. Hits are enriched below; roughly 6.5% of the tested compounds scored in any of these assays. % is set by controls: 0 for no effect and ±100 for the full control effect.

SMILES	Lassa entry inh	Marburg entry inh	FMDV antiviral	Vaccinia Venus	HCMV antiviral	VACV mCherry inh
Cc1ccc(NC(=O)COC(=O)C2CCN(c3ccc(C(F)(F)F)cn3)CC2)cc1	.	.	-2%	.	-73*	.
NNC(=O)c1[nH]c2ccc(Br)cc2c1-c1ccccc1	?	?	-24%	?	-96*	?
O=[N+]([O-])c1ccc(/C=N/Nc2ccnc3cc(Cl)ccc23)o1	-16%[46.1 µM]	?	22%	?	-66*	16µM*
COc1cc(OC)cc(C(=O)NCC(=O)OCC(=O)N2c3ccccc3NC(=O)C2(C)C)c1	.	6%[46.1 µM]	1%	-7%	-98*	i
COc1ccc(S(=O)(=O)c2cn(C)c3cc(N4CCCC4)c(F)cc3c2=O)cc1	9%[46.1 µM]	.	6%	-17%	-7	-2%
C[C@@H]1N[S+](=O)([O-])c2cc(Cl)ccc2O[C@H]1c1ccccc1	2%[46.1 µM]	.	.	.	.	.
CCOc1cc(CN2CCN(c3cccc(C(F)(F)F)c3)CC2)ccc1OC	-15%	?	.	-12%	31	-21%
CCn1c(SCC(=O)N/N=C/c2ccc(C)s2)nc2ccccc21	-19%	2.6µM*	8%	-22%	3	?
CCC(C)NC(=S)Nc1ccc(C(=O)OC)cc1 (centres undefined)	-25%	-28%[46.1 µM]	19%	-5%	-85*	-4%
CCc1nnc(NS(=O)(=O)c2ccc(NC(=O)c3ccccc3OC)cc2)s1	.	.	13%	.	+	.
CCOc1cc(/C=C2\C(=O)ON=C2C)ccc1OCc1ccccc1	8%	?	28µM*	-5%	-76*	-14%
COc1cc2c(cc1NC(=O)c1cccc([N+](=O)[O-])c1C)oc1ccccc12	-6%	-28%	20%	.	-8	.
CCOCCCn1c(=N)c(C(=O)NCc2ccco2)cc2c(=O)n3ccccc3nc21	-4%[46.1 µM]	?	-5%	7%	-10	13%
CCOc1cccc(C(=O)Nc2cccc(NC(=O)c3ccco3)c2)c1	-24%	?	-5%	-13%	-62*	i
O=C(/C=C/c1ccccc1)Nc1ccc(CN2CCOCC2)cc1	.	.	33%	.	-27	.
CCC1CN(CC(=O)NCc2n[nH]c3c2CCCCC3)Cc2cc(OC)ccc2O1 (centres undefined)	.	.	-9%	-9%	.	-9%
CC(=O)Nc1ccc(NC(=O)c2csc([C@@H]3C[C@H](O)[C@@H](CO)O3)n2)cc1	.	.	-14%	7%	-26	31%
CCc1cccc(NC(=O)CC(c2ccc(OC)cc2)N2Cc3ccccc3C2=O)c1 (centres undefined)	?	.	-10%	-12%	-25	-14%
O=C(Nc1cc(F)ccc1F)C1CCN(C(=O)c2cnn(-c3ccccc3)c2-n2cccc2)CC1	22%[46.1 µM]	16%[46.1 µM]	-28%	-9%	10	-15%
COc1cc(C(=O)NCCOc2cc(C)ccc2C(C)C)cc(OC)c1OC	2.8µM*	3.2µM*	?	-29%	-67*	-10%
CCN1CCCC1CNC(=O)c1cnn(-c2nccc(-c3ccccc3F)n2)c1C (centres undefined)	.	.	-6%	5%	.	-3%
CCOc1cc(/C=N\Nc2ccc([N+](=O)[O-])cc2)ccc1OCC(=O)Nc1ccc(C)c(C)c1	0%	0%	-13%	-1%	?	.
O=C([C@@H]1C[C@@H](Sc2nc3ccccc3[nH]2)CN1CC1CCCCC1)N1CCOCC1	.	.	12%	-7%	.	-7%
CCOC(=O)c1ccccc1NC(=O)N(Cc1ccc(CC)cc1)Cc1cn[nH]c1-c1ccc(OC)cc1	-2%[46.1 µM]	?	?	?	-63*	?
CCc1ccc(-c2cc(C(=O)Nn3cnnc3)c3ccccc3n2)cc1	1.3µM*	1µM*	11µM*	-5%	20	-14%
SMILES	Lassa entry inh	Marburg entry inh	FMDV antiviral	Vaccinia Venus	HCMV antiviral	VACV mCherry inh
CN1C[C@H](CNC(=O)OCc2ccccc2)C[C@@H]2c3cccc4c3c(cn4C)C[C@H]21	23µM*	5.6µM*	-17%	-26%	54	-17%
Cc1ccc2cc(C(c3nnnn3Cc3ccccc3)N3CCc4ccccc43)c(=O)[nH]c2c1 (centres undefined)	?	?	23%	.	-7	.
CC(C)(C)c1cc(NCc2ccccn2)n2ncc(-c3ccc(Cl)cc3)c2n1	.	.	4%	.	-15	.
CCOc1ccc(Cl)cc1S(=O)(=O)N1CCC(C(=O)NCc2ccccn2)CC1	.	6%[46.1 µM]	6%	-3%	26	-2%
O=[N+]([O-])c1ccc(/C=N/N=C/c2ccc([N+](=O)[O-])o2)o1	?	?	?	-9%	-100*	-4%
COc1ccc(S(=O)(=O)NCCS(=O)(=O)N2CCN(c3ccccc3)CC2)cc1C	-4%[46.1 µM]	.	0%	-14%	-40	-6%
N#Cc1nc(Nc2cc(F)cc(F)c2)c2ncn(CC(F)F)c2n1	.	.	-18%	.	31	.
CCN1CCc2c(C#N)c(NCc3ccccc3)nc(N(CC)CC)c2C1	15µM*	?	?	.	-14	.
Cc1nc(C(=O)N2CCCC(N3CCN(c4ccc(F)cc4)CC3)C2)cs1 (centres undefined)	.	.	-23%	-3%	-19	?
CC1=CC(C)(C)n2c(O)c(N=NC(N)=S)c3cc(C)cc1c32	14%	14%	-24%	.	-68*	.
Cc1sc2ncnc(SCC(=O)N3c4ccccc4Sc4ccc(Cl)cc43)c2c1C	0%	?	-20%	-7%	-12	-18%
O=C(NC1CCCC1)c1cccc(NC(=O)c2ccco2)c1	-1%	-5%	7%	.	-107*	.
COc1ccc(OC)c(NC(=O)CSc2ncnc3c2cnn3-c2ccccc2Cl)c1	?	1.8µM*	7.9µM*	.	.	.
C#CC[N+](C)(C)CC#Cc1ccc(C)cc1	.	.	-20%	.	-90*	.
COc1ccc(NC(=O)c2cc(-c3cc(Cl)ccc3C)n[nH]2)cn1	.	.	-27%	-5%	-21	i
CCn1nc(C)c(CNC(=O)c2cc(COc3cncc(Cl)c3)on2)c1C	.	.	1%	11%[7.34 µM]	-64*	-7%[7.34 µM]
CCCOc1cccc(C2c3c(-c4ccccc4O)n[nH]c3C(=O)N2Cc2ccco2)c1 (centres undefined)	?	?	-20%	-13%[7.34 µM]	-72*	-16%[7.34 µM]
COc1ccc(Cl)cc1NC(=O)CCCS(=O)(=O)c1nc(-c2ccc(OC)c(OC)c2)cc(C(F)(F)F)n1	-4%[46.1 µM]	?	?	-13%	-99*	-12%
ClCCN(CCCl)/C(=C\c1ccccc1)c1ccnc2ccccc12	.	.	.	-5%	.	i
CCCC(=O)NC(c1ccc(OC)c(OC)c1)c1c(O)ccc2ccccc12 (centres undefined)	60%[14.3 µM]	0%	31%	-10%	45	-18%
O=C(NCC1CCCO1)c1ccc2c(c1)N(Cc1ccccc1)C(=O)CS2 (centres undefined)	.	.	-18%	.	-74*	.
COc1cccc(N2CCN(C(=O)c3cnn(-c4ccccc4Cl)c3C3CCN(C(=O)OC(C)(C)C)CC3)CC2)c1	?	.	-15%	-5%	9	-13%
COc1ccc(-n2nc(C(=O)NCC(=O)Nc3cc(C)ccc3OC)c3ccccc3c2=O)c(OC)c1	6.3µM*	2%[46.1 µM]	-3%	0%	-5	-1%
